Results filed as inconclusive are left out. Calls of active or inactive are those of the source. Calls come from the whole dose curve; as a rule, active = well fitted inhibition curve with a large enough effect in the signal ratio, with a control signal flat; inconclusive = small, poorly fitted or top-dose-only effect, or effect the other way; inactive = flat fitted curve, though single readings scatter; the % refers to the signal ratio.

The assay can be described thus: Confirmation Concentration-Response Assay for Identification of Small Molecule Antagonists of Stat Signaling Pathway. Particulars: SIE-bla cells, IL-6 stimulated, beta-lactamase ratio, 5 h. The source says:
NIH Molecular Libraries Screening Centers Network [MLSCN] NIH Chemical Genomics Center [NCGC] MLSCN Grant: None NCGC Assay Overview: This assay is a retest of actives identified from the Stat signaling pathway assay (PubChem AID 446). The Stat assay is cell-based and measures Interleukin 6 (IL-6) mediated modulation of a beta-lactamase reporter gene controlled by a STAT inducible element (SIE-bla cells, Invitrogen). IL-6 is a cytokine that signals via the JAK/STAT pathway and is implicated in cancer and inflammation. SIE-bla cells are induced by IL-6 at 40 pM EC50 and inhibited by the pan JAK inhibitor, 2-(1,1-Dimethylethyl)-9-fluoro-3,6-dihydro-7H-benz[h]-imidaz[4,5-f]isoquinolin-7-one, at approximately 10 nM IC50. Plated cells were incubated overnight and on the following day, stimulated with 40 pM IL-6 for 5 hrs. The assay was stimulated with an EC50 of IL-6 to retest inhibitors of STAT signaling.
NCGC Assay Protocol Summary: Cells were trypsinized, washed in assay medium (AM, OPTI MEM with 0.5% fetal bovine serum, 0.1 mM nonessential amino acids, 1 mM sodium pyruvate, 10mM HEPES pH 7.3, 100U/ml penicillin, and 100 ug/ml streptomycin) and suspended at […] in AM. Approximately 2500 cells in 5 uL/well was dispensed into 1536-well plates and the cells were incubated overnight at 37 C. 23 nL of compound were delivered by a pin tool and 1 uL of IL-6 (40 pM final concentration in AM) was added. After plates were incubated at 37 C for 5 hrs, 1uL of detector mix (LiveBLAzerTM, Invitrogen) was added, the plates incubated at room temperature for 2.5 hrs, and fluorescence intensity at 460 and 530 nm emissions was measured at 405 nm excitation by an Envision (Perkin Elmer).
With `COc1ccc(C[C@@H]2C(=O)N[C@H](C)C(=O)N(C)[C@@H]3C(=O)N(C)[C@@H](Cc4ccc(O)c(c4)Oc4ccc(cc4)[C@H]3O)C(=O)N[C@@H](C)C(=O)N[C@H](C)C(=O)N2C)cc1`, the Potency is 0.398 µM (active).
The figure for `CCn1cnc2c(Nc3cccc(Cl)c3)nc(N[C@@H]3CCCC[C@H]3N)nc21` is 3.98 µM (active); for `CC(C)[C@H](CO)Nc1nc(Nc2cccc(Cl)c2)c2ncn(C(C)C)c2n1` it is 5.01 µM (active).
The figure for `CC(C)C[C@H]1C(=O)N2CCC[C@H]2[C@]2(O)O[C@](NC(=O)[C@@H]3C=C4c5cccc6[nH]c(Br)c(c56)CC4N(C)C3)(C(C)C)C(=O)N12` (stereo partly specified) is 12.6 µM (active); for `C[C@]1(C(=O)O)[C@@H]2CC[C@@H](O2)[C@@]1(C)C(=O)O` it is 10 µM (active); for `CC[C@@H]1CN2CCc3cc(OC)c(OC)cc3[C@H]2C[C@@H]1C[C@@H]1NCCc2cc(OC)c(OC)cc21` it is 0.398 µM (active).

The values are drawn from PubChem BioAssay AID922 (National Center for Advancing Translational Sciences (NCATS), 2007).
